This is one part of a sample in which the strongest signals are shown more often than they occur.
What was measured:
Experiment in all cases: glycan array binding signal (z-score within array); higher = stronger binding
Details in all cases: glycan notation: IUPAC condensed, linker removed
[1] = biological target: Fuc(a1-2)Gal(b1-3)[Fuc(a1-4)]GlcNAc(b1-2)Man(a1-3)[Fuc(a1-2)Gal(b1-3)[Fuc(a1-4)]GlcNAc(b1-2)Man(a1-6)]Man(b1-4)GlcNAc(b1-4)GlcNAc
How it was run: (§1)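 From the Consortium for Functional Glycomics database, 3228 arrays were curated, keeping only those whose protein sequence was available. Binding is given as a within-array Z-score averaged across arrays sharing a protein sequence and across linkers. Negative Z-scores can be read as non-binding.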

[2] = biological target: Fuc(a1-2)Gal(b1-3)[Fuc(a1-4)]GlcNAc(b1-3)[Fuc(a1-3)[Gal(b1-4)]GlcNAc(b1-6)]Gal(b1-4)Glc
How it was run: as §1

[3] = biological target: Fuc(a1-2)Gal(b1-4)[Fuc(a1-3)]GlcNAc(b1-3)Gal(b1-4)[Fuc(a1-3)]GlcNAc(b1-3)Gal(b1-4)[Fuc(a1-3)]GlcNAc
How it was run: as §1

[4] = biological target: Fuc(a1-2)Gal(b1-4)[Fuc(a1-3)]GlcNAc(b1-3)GalNAc
How it was run: as §1

Fuc(a1-2)Gal6S(b1-4)Glc = biological target: Fuc(a1-2)Gal6S(b1-4)Glc
How it was run: as §1

[5] = biological target: Fuc(a1-2)[Gal(a1-4)]Gal(b1-4)GlcNAc
How it was run: as §1

[6] = biological target: Fuc(a1-2)[GalNAc(a1-3)]Gal(b1-3)GalNAc(a1-3)[Fuc(a1-2)]Gal(b1-4)GlcNAc
How it was run: as §1

[7] = biological target: Fuc(a1-2)[GalNAc(a1-3)]Gal(b1-3)GlcNAc(b1-3)GalNAc
How it was run: as §1

[8] = biological target: Fuc(a1-2)[GalNAc(a1-3)]Gal(b1-4)[Fuc(a1-3)]GlcNAc(b1-3)GalNAc
How it was run: as §1

[9] = biological target: Fuc(a1-3)[Gal(b1-4)]GlcNAc(b1-6)GalNAc
How it was run: as §1

[10] = biological target: Gal(a1-3)Gal(b1-3)GlcNAc(b1-2)Man(a1-3)[Gal(a1-3)Gal(b1-3)GlcNAc(b1-2)Man(a1-6)]Man(b1-4)GlcNAc(b1-4)GlcNAc
How it was run: as §1

[11] = biological target: Gal(a1-3)Gal(b1-4)[Fuc(a1-3)]GlcNAc(b1-2)Man(a1-3)[Gal(a1-3)Gal(b1-4)[Fuc(a1-3)]GlcNAc(b1-2)Man(a1-6)]Man(b1-4)GlcNAc(b1-4)GlcNAc
How it was run: as §1

[12] = biological target: Gal(b1-3)GlcNAc(b1-3)Gal(b1-3)GlcNAc
How it was run: as §1

[13] = biological target: Gal(b1-3)[Fuc(a1-4)]GlcNAc(b1-3)Gal(b1-4)[Fuc(a1-3)]GlcNAc
How it was run: as §1

[14] = biological target: Gal(b1-3)[Neu5Ac(a2-6)]GalNAc
How it was run: as §1

[15] = biological target: Gal(b1-4)GalNAc(a1-3)[Fuc(a1-2)]Gal(b1-4)GlcNAc
How it was run: as §1

[16] = biological target: Gal(b1-4)GlcNAc(b1-2)[Gal(b1-4)GlcNAc(b1-6)]Man(a1-6)[Gal(b1-4)GlcNAc(b1-2)Man(a1-3)]Man(b1-4)GlcNAc(b1-4)GlcNAc
How it was run: as §1

[17] = biological target: Gal(b1-4)GlcNAc(b1-2)[Gal(b1-4)GlcNAc(b1-6)]Man(a1-6)[GlcNAc(b1-4)][Gal(b1-4)GlcNAc(b1-2)Man(a1-3)]Man(b1-4)GlcNAc(b1-4)GlcNAc
How it was run: as §1

[18] = biological target: Gal(b1-4)GlcNAc(b1-3)Gal(b1-4)[Fuc(a1-3)GlcNAc(b1-6)]Gal(b1-4)Glc
How it was run: as §1

[19] = biological target: Gal(b1-4)GlcNAc(b1-3)[Gal(b1-4)GlcNAc(b1-6)]Gal(b1-4)GlcNAc
How it was run: as §1

Gal3S(b1-4)GlcNAc6S = biological target: Gal3S(b1-4)GlcNAc6S
How it was run: as §1

[20] = biological target: Gal3S(b1-4)[Fuc(a1-3)]Glc
How it was run: as §1

[21] = biological target: Gal3S(b1-4)[Fuc(a1-3)]Glc6S
How it was run: as §1

Gal3S4S(b1-4)GlcNAc = biological target: Gal3S4S(b1-4)GlcNAc
How it was run: as §1

Gal3S6S(b1-4)GlcNAc6S = biological target: Gal3S6S(b1-4)GlcNAc6S
How it was run: as §1

[22] = biological target: GalNAc(b1-3)Gal(a1-4)Gal(b1-4)GlcNAc
How it was run: as §1

Glc(a1-6)Glc(a1-6)Glc = biological target: Glc(a1-6)Glc(a1-6)Glc
How it was run: as §1

[23] = biological target: GlcNAc(a1-4)Gal(b1-4)GlcNAc(b1-3)Gal(b1-4)[Fuc(a1-3)]GlcNAc(b1-3)Gal(b1-4)[Fuc(a1-3)]GlcNAc
How it was run: as §1

[24] = biological target: GlcNAc(b1-2)[GlcNAc(b1-4)]Man(a1-3)[GlcNAc(b1-4)][GlcNAc(b1-2)Man(a1-6)]Man(b1-4)GlcNAc(b1-4)GlcNAc
How it was run: as §1

[25] = biological target: GlcNAc(b1-2)[GlcNAc(b1-6)]Man(a1-6)[GlcNAc(b1-2)Man(a1-3)]Man(b1-4)GlcNAc(b1-4)GlcNAc
How it was run: as §1

[26] = biological target: GlcNAc(b1-4)[GlcNAc(b1-6)]GalNAc
How it was run: as §1

[27] = biological target: Neu5Ac(a2-3)Gal(b1-3)GlcNAc6S
How it was run: as §1

[28] = biological target: Neu5Ac(a2-3)Gal(b1-4)GlcNAc(b1-3)Gal
How it was run: as §1

[29] = biological target: Neu5Ac(a2-3)Gal(b1-4)GlcNAc(b1-6)[Neu5Ac(a2-3)Gal(b1-3)]GalNAc
How it was run: as §1

[30] = biological target: Neu5Ac(a2-3)Gal(b1-4)[Fuc(a1-3)]GlcNAc(b1-3)GalNAc
How it was run: as §1

[31] = biological target: Neu5Ac(a2-3)Gal(b1-4)[Fuc(a1-3)]GlcNAc(b1-6)[Gal(b1-3)]GalNAc
How it was run: as §1

[32] = biological target: Neu5Ac(a2-3)[Neu5Ac(a2-6)]GalNAc
How it was run: as §1

[33] = biological target: Neu5Ac(a2-6)Gal(b1-4)GlcNAc(b1-2)Man(a1-3)[GlcNAc(b1-2)Man(b1-4)GlcNAc(b1-2)Man(a1-6)]Man(b1-4)GlcNAc(b1-4)GlcNAc
How it was run: as §1

[34] = biological target: Neu5Ac(a2-6)Gal(b1-4)GlcNAc(b1-3)Gal(b1-3)GlcNAc
How it was run: as §1

Neu5Ac(a2-6)GalNAc = biological target: Neu5Ac(a2-6)GalNAc
How it was run: as §1

[35] = biological target: Neu5Ac(a2-8)Neu5Ac(a2-3)[GalNAc(b1-4)]Gal(b1-4)Glc
How it was run: as §1

Neu5Ac(b2-6)GalNAc = biological target: Neu5Ac(b2-6)GalNAc
How it was run: as §1

[36] = biological target: Neu5Gc(a2-6)Gal(b1-4)GlcNAc
How it was run: as §1

B1: GNAT (Pseudomonas aeruginosa), Q9HV14 (protein)
chain: MQLSHRPAETGDLETVAGFPQDRDELFYCYPKAIWPFSVAQLAAAIAERRGSTVAVHDGQVLGFANFYQWQHGDFCALGNMMVAPAARGLGVARYLIGVMENLAREQYKARLMKISCFNANAAGLLLYTQLGYQPRAIAERHDPDGRRVALIQMDKPLEP
- glycan array binding signal (z-score) [1]: 2.54
- glycan array binding signal (z-score) [2]: -0.247
- glycan array binding signal (z-score) [3]: -0.411
- glycan array binding signal (z-score) [4]: 4.04
- glycan array binding signal (z-score) (Fuc(a1-2)Gal6S(b1-4)Glc): -0.374
- glycan array binding signal (z-score) [5]: -0.398
- glycan array binding signal (z-score) [6]: -0.345
- glycan array binding signal (z-score) [7]: 5.4
- glycan array binding signal (z-score) [8]: 4.86
- glycan array binding signal (z-score) [9]: 5.07
- glycan array binding signal (z-score) [10]: 2.69
- glycan array binding signal (z-score) [11]: 4.4
- glycan array binding signal (z-score) [12]: 0.929
- glycan array binding signal (z-score) [13]: -0.315
- glycan array binding signal (z-score) [14]: 0.421
- glycan array binding signal (z-score) [15]: -0.14
- glycan array binding signal (z-score) [16]: 1.21
- glycan array binding signal (z-score) [17]: -0.222
- glycan array binding signal (z-score) [18]: 0.293
- glycan array binding signal (z-score) [19]: -0.269
- glycan array binding signal (z-score) (Gal3S(b1-4)GlcNAc6S): -0.322
- glycan array binding signal (z-score) [20]: -0.301
- glycan array binding signal (z-score) [21]: 6.54
- glycan array binding signal (z-score) (Gal3S4S(b1-4)GlcNAc): -0.461
- glycan array binding signal (z-score) (Gal3S6S(b1-4)GlcNAc6S): -0.379
- glycan array binding signal (z-score) [22]: -0.284
- glycan array binding signal (z-score) (Glc(a1-6)Glc(a1-6)Glc): -0.33
- glycan array binding signal (z-score) [23]: 3.72
- glycan array binding signal (z-score) [24]: -0.318
- glycan array binding signal (z-score) [25]: -0.257
- glycan array binding signal (z-score) [26]: -0.407
- glycan array binding signal (z-score) [27]: -0.165
- glycan array binding signal (z-score) [28]: -0.403
- glycan array binding signal (z-score) [29]: -0.097
- glycan array binding signal (z-score) [30]: 2.77
- glycan array binding signal (z-score) [31]: 5.03
- glycan array binding signal (z-score) [32]: -0.405
- glycan array binding signal (z-score) [33]: -0.293
- glycan array binding signal (z-score) [34]: -0.3
- glycan array binding signal (z-score) (Neu5Ac(a2-6)GalNAc): -0.404
- glycan array binding signal (z-score) [35]: -0.165
- glycan array binding signal (z-score) (Neu5Ac(b2-6)GalNAc): -0.413
- glycan array binding signal (z-score) [36]: -0.437

Reference: the supplement of paper PMC8728848
